# Source: PubChem BioAssay
# Only a selection was taken, and hits are over-represented in it overall.
# TDP1 cell CPT – growth inhibition of DT40 Tdp1-/-;hTDP1 cells with camptothecin (screen for TDP1 inhibitors) | chicken DT40 Tdp1-/-;hTDP1 cells + 20 nM CPT, ATP luminescence, 48 h | Potency, µM (highest dose often 46.2 µM), for inactives: top-dose activity change, negative = growth inhibition, most hits filed as inhibitors | 420,000 tested, 12% active; also: potency is read from the fitted curve at half-maximal effect; nearly all actives have a fitted effect of over 55% in size
#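 Chicken DT40 Tdp1-/- cells stably complemented with human TDP1 were seeded at 400 cells/well in medium containing 20 nM camptothecin, exposed to pin-transferred compounds, and grown at 37 °C for at least 48 hr. Viability was read as ATP luminescence.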
# HT1080 IDH1KD tx – HT-1080 IDH1 knockdown cell toxicity (counter line); AID 686971; Potency, µM (series often up to 46.1 µM), for inactives: at the highest dose activity, negative = toxicity, hits mostly cytotoxic; 360,000 tested, 2% active; HT-1080 IDH1 knockdown viability, ATP luminescence, 48 h;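 also: potency is read from the fitted curve at half-maximal effect; 0% = DMSO wells and -100% = cell-free medium wells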
#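 Cytotoxicity counter-line: IDH1KD HT-1080, 48 h, CellTiter-Glo. Curves classed by r2, magnitude and activity.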
# ALOX12 inh – inhibitors of human 12S-lipoxygenase ALOX12; P18054; Potency, µM (highest dose often 108 µM), without a hit: top-dose activity change, negative = inhibition, actives largely listed as inhibitors; purified 12hLO, xylenol orange hydroperoxide absorbance; AID 1671190; 580,000 tested, 1.1% active; also: potency is read from the fitted curve at half-maximal effect
# Target sequence (P18054 whole entry, looked up): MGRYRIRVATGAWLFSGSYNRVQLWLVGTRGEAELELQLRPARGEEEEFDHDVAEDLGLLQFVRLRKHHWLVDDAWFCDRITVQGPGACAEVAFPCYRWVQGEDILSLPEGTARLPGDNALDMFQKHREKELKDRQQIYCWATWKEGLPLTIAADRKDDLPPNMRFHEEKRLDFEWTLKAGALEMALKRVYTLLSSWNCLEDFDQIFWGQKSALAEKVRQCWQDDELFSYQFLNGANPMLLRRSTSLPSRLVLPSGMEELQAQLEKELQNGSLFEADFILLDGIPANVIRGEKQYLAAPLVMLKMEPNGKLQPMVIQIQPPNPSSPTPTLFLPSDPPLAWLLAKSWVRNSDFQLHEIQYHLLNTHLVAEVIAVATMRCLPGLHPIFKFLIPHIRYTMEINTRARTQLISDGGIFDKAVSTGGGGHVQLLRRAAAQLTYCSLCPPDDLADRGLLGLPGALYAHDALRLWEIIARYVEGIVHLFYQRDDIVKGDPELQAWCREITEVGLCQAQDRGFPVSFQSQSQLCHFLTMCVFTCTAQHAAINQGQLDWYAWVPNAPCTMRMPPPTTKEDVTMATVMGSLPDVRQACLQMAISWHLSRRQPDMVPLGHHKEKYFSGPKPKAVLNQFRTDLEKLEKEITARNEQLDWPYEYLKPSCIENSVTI
#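 Hydroperoxide product was detected by ferrous iron/xylenol orange as the 573 to 405 nm absorbance ratio. Arachidonic acid at 40 uM (final) was turned over for 30 min at room temperature by 150 nM human 12hLO, pH 7.0 Hepes buffer, after 15 min compound preincubation.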
# IL1B secr inh – blocks inflammasome-driven IL-1 beta release | THP-1 LPS/ATP IL-1B secretion, AlphaLISA, 16 h; active compounds read low | activity change, % at 57.5 µM | 360,000 tested, 4.7% active | AID 743279; in the data active = activity change below about -50%; inconclusive = mostly about -30% to -49%
#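 Secreted IL-1B measured by AlphaLISA bead assay after 16 h compound exposure of THP-1 cells; compounds (final up to 57.5 uM) added 1 h before LPS (250 ng/mL) and ATP (1.25 mM) stimulation; lower signal means less secretion.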
# TDP1 cell noCPT – qHTS for Inhibitors of human tyrosyl-DNA phosphodiesterase 1 (TDP1): qHTS in cells in absence of CPT; DT40 Tdp1-/- hTDP1 cells, no CPT, ATP luminescence, 48 h; Potency, µM (highest dose often 46.2 µM), for inactives: at the top dose activity change, negative = growth inhibition, actives largely listed as inhibitors; 420,000 tested, 15% active; AID 686978, 2013; also: potency is read from the fitted curve at half-maximal effect; nearly all actives have a fitted effect of over 55% in size
#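 No-CPT arm: Tdp1-/-;hTDP1 DT40 cells (400/well) plus compounds, incubated ≥48 hr at 37 °C. Readout CellTiter-Glo luminescence.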
# HT1080-NT tox – kills 2HG-producing HT-1080-NT fibrosarcoma cells | HT-1080-NT fibrosarcoma viability, CellTiter-Glo ATP luminescence, 48 h | Potency, µM (series often up to 46.1 µM), inactives show at the highest dose activity, negative = less viability, most hits filed as cytotoxic | 360,000 tested, 1.6% active;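 also: NT is the 2HG producing partner of a matched IDH1 knockdown line; potency is read from the fitted curve at half-maximal effect; 0% = DMSO-treated cells and -100% = media-only wells without cells; nearly all actives have a fitted effect of over 55% in size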
#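 HT-1080-NT fibrosarcoma cells (2HG-overproducing), 750 cells/well in RPMI with 5% FBS, dosed after 2 h and incubated 48 h at 37C. CellTiter-Glo luminescence normalized to DMSO and no-cell wells; concentration-response curves fitted and classed.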
# An asterisk follows results filed as active; i = inactive; ? = inconclusive; · = not tested or not shown; [ ] = another dose, or the depositor's remark. Unless noted, calls follow the shape of the dose curve; as a rule, active = well fitted curve in the direction sought with a large enough effect; inconclusive = small, poorly fitted or top-dose-only effect, or another doubt; inactive = no such curve, though single readings can be large; an effect the other way counts as inactive or inconclusive. Unless noted, % is scaled to controls: 0 for no effect and ±100 for the full control effect.
SMILES,TDP1 cell CPT,HT1080 IDH1KD tx,ALOX12 inh,IL1B secr inh,TDP1 cell noCPT,HT1080-NT tox
Cc1sc(NC(=O)CN2CCCC2)nc1-c1ccc2c(c1)CCN2C(=O)c1cccc(F)c1,?,?,4.0%,-66.3*,16.4µM*,-28.7%
CCCC[C@@H]1CN=C(N)N1CC(C)(C)C,?,7.7%,3.0%,14.5,23.1µM*,12.5%
N#C/C(=C\c1cccc([N+](=O)[O-])c1)C(=O)Nc1cccnc1,-2.0%,-4.1%,?,37.8,-12.1%,-14.9%
O=C(NCc1ccco1)C1CCCN(c2nnc(-n3cccc3)s2)C1 (configuration not stated),-5.2%,?,11.1%,-11.3,3.3%,2.59µM*
COc1cc(-c2noc(-c3ccc(N4CCOCC4)c([N+](=O)[O-])c3)n2)cc(OC)c1OC,?,·,-8.7%,·,5.17µM*,·
COCCN1C(=O)CCC2(C(=O)NCc3c(C)n[nH]c3C)CCCC=C12 (configuration not stated),·,·,25.4%,·,·,·
Cc1ccc(-c2nnc3ccc(SCC(=O)OCc4ccccc4)nn23)cc1,-1.0%,·,·,·,?,·
O=C(COC(=O)Cc1n[nH]c(=O)c2ccccc12)NNC(=O)c1ccc(Cl)cc1,20.6µM*,-16.6%,162.7%,12.3,23.1µM*,-11.1%
Cc1ccc2[nH]cc(/C=C/c3cc[n+](C)cc3)c2c1,4.11µM*,?,?,-7.3,2.59µM*,?
NC(=O)CSc1nc2ccccc2c(=O)n1CCc1ccccc1,-14.6%,3.3%,6.9%,17.2,?,8.7%
COc1ccc2c(c1)O/C(=C\c1sccc1C)C2=O,?,13.0%,?,i,18.4µM*,15.4%
CCNNC(=O)C(O)(c1cccc(C)c1)c1cccc(C)c1,-19.0%,23.3%,-16.1%,-3.3,-22.8%,18.3%
O=C(Cc1ccccn1)N1CCCC(c2nn(-c3ccccc3)c(=O)[nH]2)C1 (configuration not stated),·,·,31.2%,·,·,·
Cc1ccc(NC(=O)CCc2c(C)nn(-c3ccc(N4CCCCC4)nn3)c2C)cc1,?,-16.7%,20.5%,-1.5,-17.8%,-7.9%
Cc1cccc(C(=O)N2CCC3(CCC(=O)N(C(C)C(=O)O)C3)CC2)c1 (configuration not stated),·,·,27.1%,·,·,·
Cc1ccc(C(C[N+](=O)[O-])c2c(-c3ccccc3O)[nH][nH]c2=O)cc1 (configuration not stated),3.26µM*,9.2µM*,39.8µM*,-101.9*,2.91µM*,?
Cc1ccnc(N2CCCC(C(=O)Nc3ccc(C)c(C)c3)C2)n1 (configuration not stated),9.2µM*,9.4%,-20.3%,21.4,?,-1.1%
O=C(NCCCN1CCN(c2ccc(F)cc2)CC1)c1ccc2nc(Cc3ccccc3)oc2c1,13µM*,·,?,·,20.6µM*,·
O=C(Nc1ccncc1)C12CC3CC(CC(Br)(C3)C1)C2,·,·,-2.7%,·,·,·
COc1cc2ncn(-c3cc(OCc4ccccc4C(F)(F)F)c(C(N)=O)s3)c2cc1OC,·,·,-6.9%[57.4 µM],·,·,·
CN(c1ccc(C(=O)N2CCCCC2)cc1)S(=O)(=O)c1cccs1,?,-13.1%,0.0%,0.3,?,-8.4%
COc1ccccc1C1CCN(C(=O)c2cccs2)CC1,-11.2%,3.1%,12.6%,-53.5*,-18.6%,-0.4%
C[C@@H]1[C@H](c2ccccc2)OCCS(=O)(=O)N1Cc1cccc(C(F)(F)F)c1,?,·,·,·,17.8µM*,·
O=C(Cc1ccccn1)N1CC(=O)N2[C@H](C1)[C@@H](c1ccc(Br)cc1)[C@@H]2CO,·,·,-22.9%,·,·,·
COC(c1ccc(Cl)cc1)(c1ccc(Cl)cc1)C(Oc1nccc(C)n1)C(=O)O (configuration not stated),-14.6%,-19.6%,15.8%,50.7,-10.9%,-1.7%
SMILES,TDP1 cell CPT,HT1080 IDH1KD tx,ALOX12 inh,IL1B secr inh,TDP1 cell noCPT,HT1080-NT tox
CC1CCCC/C1=N\NC(=O)CCC(=O)Nc1ccc(I)cc1 (configuration not stated),·,·,35.0%,·,·,·
CCCN(C(=O)c1cc2c(=O)[nH]c3ccc(C)cc3c2s1)c1ccc(CC)cc1,-3.3%,·,-24.2%,·,-11.2%,·
CC1CCC2(CC1)NC(=O)N(CC(=O)Nc1cccc(Cl)c1)C2=O (configuration not stated),·,·,-12.0%,·,·,·
C=CCSC1=NC(=O)/C(=C/c2cccs2)S1,?,-1.9%,?,-100.2*,?,4.7%
CC(=O)Nc1cc(-c2cccc(F)c2)cn2c(-c3ccc(F)c(Cl)c3)cnc12,?,?,-22.5%,-2.3,?,?
COCC1CN(C)CC12CCN(C(=O)c1ccc(C)cc1C)CC2 (configuration not stated),·,·,0.4%,·,·,·
OCCCNc1cc(-c2ccnc(Nc3cccc(Cl)c3)n2)ccn1,0.146µM*,?,4.9%,-108.3*,0.164µM*,-44.9%
CC(CNC(=O)[C@@H](Cc1ccccc1)NC(=O)CC[C@H]1O[C@@H](n2ccc(=O)[nH]c2=O)[C@H](O)[C@@H]1O)c1ccccc1 (some centres not stated),8.3%,12.7%,4.6%,-66.2*,36.3%,22.3%
CCc1nn(CCCC(=O)NCc2cc(Br)ccc2OC)c(=O)c2cc3occc3n12,?,14.5%,-9.6%,-56.4*,?,8.5%
Cn1nc(C2CC2)cc1NC(=O)C1(C)CCN1C(=O)CC(c1ccccc1)c1ccccc1 (configuration not stated),23.1µM*,0.3%,-16.0%,-13.7,13µM*,2.4%
CCCc1cc(=O)[nH]c(Nc2ccccc2O)n1,-18.0%,·,-26.2%,·,-7.5%,·
Cc1oc(-c2ccc(C(=O)Nc3ccc(F)cc3)cc2)nc1COc1ccccc1,?,·,-12.4%,·,?,·
O=c1c2ccccc2nc(COc2ccccc2)n1/N=C/c1ccco1,?,-1.3%,-10.5%,?,14.6µM*,-2.6%
FC(F)Oc1ccc(NC(=S)NC2CCCCCCC2)cc1,?,?,?,-91.1*,?,?
COc1ccc(-c2csc3ncnc(N4CCN(S(=O)(=O)c5cccc(C(F)(F)F)c5)CC4)c23)cc1,?,3.9%,-23.5%,29.5,?,4.7%
Cc1ccccc1OCCn1c(CN2CCCCC2)nc2ccccc21,·,·,0.5%,·,·,·
Cc1ccc(Nc2nc(N3CCOCC3)c3ccccc3n2)cc1,20.6µM*,-24.9%,?,-104.3*,20.6µM*,?
COc1ccc(NC(=O)C2Cc3c(-c4ccc5c(c4)OCO5)ccnc3O2)cc1OC (configuration not stated),9.2µM*,16.4µM*,-6.3%,-7.4,8.2µM*,?
CCOc1ccc(Br)cc1S(=O)(=O)NCC(c1ccc(OC)cc1)N1CCOCC1 (configuration not stated),?,-2.0%,6.2%,-9.5,?,-1.7%
CC1CCN(C(=O)CCC(=O)N2CC(C)Oc3ccccc32)CC1 (configuration not stated),-0.3%,11.0%,26.3%,11.9,-23.1%,-0.5%
